# Assay results as given in PubChem BioAssay (EPA / NIEHS).
# “And” between values parts separate entries of the source, which are not always exact repeats. Equal values may be shown once. Some structures have more than one record in an assay (separate samples or runs), and their calls can disagree. The source made the active and inactive calls. The calls were made as follows: active = hit-call score of the fitted dose curve at least 0.9, where 1 is the maximum; inactive = score below 0.9.
# Experiments:
# [1] = read-out: Collagen IV, COL4A1 (gene 1282); experiment: BSK_MyoF_CollagenIV: BioMAP Diversity Plus: MyoF Assay for Collagen IV Biomarker Activity (AID 2284247); details: primary human lung fibroblasts
# How it was run: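 Primary human lung fibroblasts (MyoF system) dosed 24 h; Collagen IV measured by ELISA. Activity fitted in positive direction against DMSO; cytotoxicity tracked by SRB total-protein staining in parallel cultures.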
# [2] = read-out: Monokine induced gamma interferon (MIG), CXCL9 (gene 4283); experiment: BSK_KF3CT_MIG: BioMAP Diversity Plus: KF3CT Assay for Monokine induced gamma interferon (MIG) Biomarker Activity (AID 2284248); details: primary human keratinocytes with fibroblasts
# How it was run: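 Human keratinocyte plus foreskin fibroblast primary co-culture dosed with test chemical for 24 h; MIG level measured by ELISA and fitted in the positive direction against DMSO as baseline.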
# [3] = read-out: Vascular cell adhesion molecule 1 (VCAM1), VCAM1 (gene 7412); experiment: BSK_BF4T_VCAM1: BioMAP Diversity Plus: BF4T Assay for Vascular cell adhesion molecule 1 (VCAM1) Biomarker Activity (AID 2284249); details: primary human bronchial epithelial cells with fibroblasts
# How it was run: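 Human bronchial epithelial cell and dermal fibroblast co-culture exposed 24 h. VCAM-1 measured by ELISA; parallel SRB total-protein staining for cytotoxicity. Fitted in positive direction relative to DMSO.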
# [4] = read-out: Collagen I, COL1A1 (gene 1277); experiment: BSK_hDFCGF_CollagenI: BioMAP Diversity Plus: hDFCGF Assay for Collagen I Biomarker Activity (AID 2284250); details: primary human foreskin fibroblasts
# How it was run: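 Primary human foreskin fibroblasts exposed to chemical for 24 h; Collagen I levels measured by ELISA. Cytotoxicity checked by SRB total-protein staining in parallel cultures.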
# [5] = read-out: Interferon-inducible T-cell alpha chemoattractant (ITAC), CXCL11 (gene 6373); experiment: BSK_hDFCGF_ITAC: BioMAP Diversity Plus: hDFCGF Assay for Interferon-inducible T-cell alpha chemoattractant (ITAC) Biomarker Activity (AID 2284251); details: primary human foreskin fibroblasts
# How it was run: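 ELISA readout of I-TAC after 24 h chemical exposure; human dermal foreskin fibroblast primary cells. Positive-direction fitting vs DMSO baseline. Parallel SRB total-protein staining (0.1% SRB after 10% TCA fixation, 560 nm) flags cytotoxicity.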
# [6] = read-out: Plasminogen activator inhibitor-1 (PAI1), SERPINE1 (gene 5054); experiment: BSK_KF3CT_PAI1: BioMAP Diversity Plus: KF3CT Assay for Plasminogen activator inhibitor-1 (PAI1) Biomarker Activity (AID 2284252); details: primary human keratinocytes with fibroblasts
# How it was run: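 Human keratinocyte/foreskin fibroblast co-culture dosed for 24 h; PAI-1 measured by ELISA, fitted in positive direction against DMSO baseline. Parallel SRB total-protein staining (0.1% SRB, 560 nm) assesses overt cytotoxicity.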
# [7] = read-out: Monocyte Chemoattractant Protein-1 (MCP1), CCL2 (gene 6347); experiment: BSK_IMphg_MCP1: BioMAP Diversity Plus: IMphg Assay for Monocyte Chemoattractant Protein-1 (MCP1) Biomarker Activity (AID 2284253); details: primary human endothelial cells with macrophages
# How it was run: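 Human venular endothelial cells co-cultured with macrophages; MCP-1 measured by ELISA 24 hours post-dose and fitted against DMSO. Cytotoxicity monitored by SRB total-protein staining in parallel cultures.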
# [8] = read-out: Interleukin-8 (IL8), CXCL8 (gene 3576); experiment: BSK_KF3CT_IL8: BioMAP Diversity Plus: KF3CT Assay for Interleukin-8 (IL8) Biomarker Activity (AID 2284254); details: primary human keratinocytes with fibroblasts
# How it was run: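 Human primary keratinocyte plus foreskin fibroblast co-culture dosed with test chemicals; IL-8 measured by ELISA 24 h after dosing. Activity fitted in the positive direction relative to DMSO negative control.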
# [9] = read-out: Macrophage Inflammatory Protein-1 Alpha (MIP1a), CCL3 (gene 6348); experiment: BSK_IMphg_MIP1a: BioMAP Diversity Plus: IMphg Assay for Macrophage Inflammatory Protein-1 Alpha (MIP1a) Biomarker Activity (AID 2284255); details: primary human endothelial cells with macrophages
# How it was run: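 Co-culture of human venular endothelial cells and macrophages exposed to compounds for 24 h; MIP-1a measured by ELISA relative to DMSO. Cytotoxicity assessed in parallel cultures by sulforhodamine B total-protein staining at 560 nm.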
# [10] = read-out: Plasminogen activator inhibitor-1 (PAI1), SERPINE1 (gene 5054); experiment: BSK_MyoF_PAI1: BioMAP Diversity Plus: MyoF Assay for Plasminogen activator inhibitor-1 (PAI1) Biomarker Activity (AID 2284256); details: primary human lung fibroblasts;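 as to outcome: PAI-1 read 24 h after compound addition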
# How it was run: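 ELISA read-out of PAI-1 from primary human lung fibroblast cultures 24 h after dosing; gain-of-signal fit versus DMSO control.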
# CD69, CD69 (gene 969) = experiment: BSK_IMphg_CD69: BioMAP Diversity Plus: IMphg Assay for CD69 Biomarker Activity (AID 2284257); details: primary human endothelial cells with macrophages
# How it was run: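 Human venular endothelial cells co-cultured with macrophages; CD69 quantified by ELISA 24 h after compound addition. Activity fitted in the positive direction relative to DMSO baseline; cytotoxicity tracked in parallel cultures via SRB total-protein staining.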
# [11] = read-out: Eotaxin 3, CCL26 (gene 10344); experiment: BSK_BF4T_Eotaxin3: BioMAP Diversity Plus: BF4T Assay for Eotaxin 3 Biomarker Activity (AID 2284258); details: primary human bronchial epithelial cells with fibroblasts
# How it was run: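 Co-culture of human bronchial epithelial cells and dermal fibroblasts, exposed to chemicals for 24 h versus DMSO. Eotaxin-3 quantified by ELISA; cytotoxicity checked in parallel cultures by sulforhodamine B total-protein staining.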
# [12] = read-out: Monocyte Chemoattractant Protein-1 (MCP1), CCL2 (gene 6347); experiment: BSK_BF4T_MCP1: BioMAP Diversity Plus: BF4T Assay for Monocyte Chemoattractant Protein-1 (MCP1) Biomarker Activity (AID 2284259); details: primary human bronchial epithelial cells with fibroblasts
# How it was run: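 Co-culture of bronchial epithelial cells and dermal fibroblasts dosed with chemical; MCP-1 measured by ELISA 24 h later. Activity fitted in positive direction versus DMSO; cytotoxicity checked by SRB staining in parallel cultures.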
# [13] = read-out: Intercellular Adhesion Molecule 1 (ICAM1), ICAM1 (gene 3383); experiment: BSK_BF4T_ICAM1: BioMAP Diversity Plus: BF4T Assay for Intercellular Adhesion Molecule 1 (ICAM1) Biomarker Activity (AID 2284260); details: primary human bronchial epithelial cells with fibroblasts
# How it was run: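 Co-culture of human bronchial epithelial cells and dermal fibroblasts exposed 24 h to chemical; cell-surface ICAM-1 quantified by ELISA. Parallel SRB total-protein staining assessed cytotoxicity; activity fitted relative to DMSO.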
# [14] = read-out: Interleukin-8 (IL8), CXCL8 (gene 3576); experiment: BSK_MyoF_IL8: BioMAP Diversity Plus: MyoF Assay for Interleukin-8 (IL8) Biomarker Activity (AID 2284261); details: primary human lung fibroblasts
# How it was run: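 ELISA read-out of IL-8 from primary human lung fibroblasts, 24 h post-dose; positive-direction curve fitting relative to DMSO vehicle baseline.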
# CD90, THY1 (gene 7070) = experiment: BSK_BF4T_CD90: BioMAP Diversity Plus: BF4T Assay for CD90 Biomarker Activity (AID 2284262); details: primary human bronchial epithelial cells with fibroblasts
# How it was run: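 Co-culture of human bronchial epithelial cells and dermal fibroblasts, 24 h compound exposure. Cell-surface CD90 measured by ELISA relative to DMSO; parallel SRB total-protein staining for cytotoxicity.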
# [15] = read-out: Interleukin-8 (IL8), CXCL8 (gene 3576); experiment: BSK_BF4T_IL8: BioMAP Diversity Plus: BF4T Assay for Interleukin-8 (IL8) Biomarker Activity (AID 2284263); details: primary human bronchial epithelial cells with fibroblasts
# How it was run: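 Human bronchial epithelial cells with dermal fibroblasts co-culture; IL-8 measured by ELISA 24 hours after dosing, fitted vs DMSO. Cytotoxicity tracked in parallel cultures by SRB total-protein staining.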
# [16] = read-out: Interleukin-1 alpha (IL1a), IL1A (gene 3552); experiment: BSK_BF4T_IL1a: BioMAP Diversity Plus: BF4T Assay for Interleukin-1 alpha (IL1a) Biomarker Activity (AID 2284264); details: primary human bronchial epithelial cells with fibroblasts
# How it was run: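 Human bronchial epithelial cells co-cultured with dermal fibroblasts, dosed and read at 24 h. Secreted/surface IL-1α quantified by ELISA; gain-of-signal fitted relative to DMSO baseline. Parallel SRB total-protein staining tracked cytotoxicity.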
# Decorin, DCN (gene 1634) = experiment: BSK_MyoF_Decorin: BioMAP Diversity Plus: MyoF Assay for Decorin Biomarker Activity (AID 2284265); details: primary human lung fibroblasts
# How it was run: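 Human lung fibroblasts in the MyoF system were exposed to compound for 24 h, after which decorin was quantified by ELISA. Activity was fitted in the positive direction relative to DMSO negative control.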
# KRT18 (gene 3875) = experiment: BSK_BF4T_Keratin818: BioMAP Diversity Plus: BF4T Assay for Keratin 818 Biomarker Activity (AID 2284266); details: primary human bronchial epithelial cells with fibroblasts
# How it was run: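 Co-culture of human bronchial epithelial cells and dermal fibroblasts, chemical exposure 24 h. Keratin 8/18 measured by ELISA; positive-direction fit vs DMSO. SRB total protein run in parallel cultures for cytotoxicity.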
smiles,measurement,setting,value
C[C@@H]1C[C@H]2[C@@H]3CCC4=CC(=O)C=C[C@]4(C)[C@@]3(F)[C@@H](O)C[C@]2(C)[C@@]1(O)C(=O)COP(=O)(O)O,outcome,[1],inactive
same,outcome,[2],inactive
same,outcome,[3],inactive
same,outcome,[4],inactive
same,AC50,[5],1.1 µM (active)
same,outcome,[5],inactive
same,outcome,[6],inactive
same,AC50,[7],1.04 µM (active) and 1.15 µM (active)
same,outcome,[8],inactive
same,AC50,[9],946 nM (active) and 574 nM (active)
same,outcome,[10],inactive
same,outcome,"CD69, CD69 (gene 969)",inactive
same,AC50,[11],951 nM (active)
same,outcome,[11],inactive
same,outcome,[12],inactive
same,outcome,[13],inactive
same,outcome,[14],inactive
same,outcome,"CD90, THY1 (gene 7070)",inactive
same,outcome,[15],inactive
same,outcome,[16],inactive
same,outcome,"Decorin, DCN (gene 1634)",inactive
same,outcome,KRT18 (gene 3875),inactive
OCCC(F)(F)C(F)(F)C(F)(F)C(F)(F)C(F)(F)C(F)(F)F,outcome,[1],inactive
same,outcome,[2],inactive
same,outcome,[3],inactive
same,AC50,[4],30 µM (active) and 46.9 µM (active)
same,AC50,[5],55 µM (active) and 57.4 µM (active)
same,outcome,[6],inactive
same,outcome,[7],inactive
same,outcome,[8],inactive
same,AC50,[9],42.4 µM (active)
same,outcome,[9],inactive
same,outcome,[10],inactive
same,outcome,"CD69, CD69 (gene 969)",inactive
same,outcome,[11],inactive
same,outcome,[12],inactive
same,outcome,[13],inactive
same,outcome,[14],inactive
same,outcome,"CD90, THY1 (gene 7070)",inactive
same,outcome,[15],inactive
same,outcome,[16],inactive
same,outcome,"Decorin, DCN (gene 1634)",inactive
same,outcome,KRT18 (gene 3875),inactive
OCCC(F)(F)C(F)(F)C(F)(F)C(F)(F)C(F)(F)C(F)(F)C(F)(F)C(F)(F)F,outcome,[1],inactive
same,AC50,[2],21.4 µM (active) and 23.7 µM (active)
same,AC50,[3],8.57 µM (active) and 8 µM (active)
same,AC50,[4],17.8 µM (active)
same,outcome,[4],inactive
same,AC50,[5],12.4 µM (active)
same,AC50,[6],15.1 µM (active) and 15.7 µM (active)
same,AC50,[7],49.6 µM (active) and 45.9 µM (active)
same,outcome,[8],inactive
same,outcome,[9],inactive
same,AC50,[10],17.1 µM (active) and 11.1 µM (active)
same,AC50,"CD69, CD69 (gene 969)",30 µM (active) and 7.45 µM (active)
same,AC50,[11],13.5 µM (active) and 9.61 µM (active)
same,AC50,[12],21.2 µM (active) and 30 µM (active)
same,AC50,[13],30 µM (active)
same,AC50,[14],14.9 µM (active)
same,outcome,[14],inactive
same,outcome,"CD90, THY1 (gene 7070)",inactive
same,outcome,[15],inactive
same,AC50,[16],21.5 µM (active)
same,outcome,[16],inactive
same,AC50,"Decorin, DCN (gene 1634)",15.1 µM (active) and 14.5 µM (active)
same,AC50,KRT18 (gene 3875),38.6 µM (active)
same,outcome,KRT18 (gene 3875),inactive
